These results are taken from PubChem BioAssay.

Assay [1] can be described thus: E. coli DRC41 culture turbidity changes, primary screen, E. coli filamentation inducer project, strain DRC41, OD650, 48 h (AID 1152).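 Further: E. coli MC1000 strain DRC41 lacking acrAB efflux pump and sulA.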 As to conditions: E. coli DRC41 (acrAB sulA), higher = more signal, called active from +8 up or from −8 down.
The nature of assay [2]: small-molecule binders of probe aLefty1, primary screen, biochemical, small-molecule microarray, 635/667 nm fluorescence (AID 1153).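 Further: score merges spot fluorescence with signal-to-noise ratio from the scanned slide images.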 As to conditions: higher = more signal.
Assay [3] in a line: PSAC antagonists in infected red cells, primary screen, cell-based, P. falciparum Indochina, OD700, 1 h (AID 1154). As to conditions: P. falciparum Indochina infected RBC osmotic lysis, higher = more signal, called active from +8 up or from −8 down.
Assay [4] in a line: PSAC antagonists in infected red cells, primary screen, cell-based, P. falciparum Indochina, OD700, 2 h (AID 1155).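 Further: lysis reports solute entry through the parasite surface anion channel PSAC; channel blockers reduce lysis of infected cells.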 As to conditions: P. falciparum Indochina infected erythrocytes, osmotic lysis OD700; higher = more signal, called active from +8 up or from −8 down.
Assay [5] in a line: osmotic lysis modulators in infected erythrocytes, primary screen, PSAC antagonist project, cell-based, P. falciparum Indochina, OD700, 3 h (AID 1156). As to conditions: higher = more signal, called active from +8 up or from −8 down.
Assay [6] in a line: PSAC antagonists in infected red cells, primary screen, cell-based, P. falciparum Indochina, OD700, 18 h (AID 1157). As to conditions: P. falciparum Indochina infected erythrocytes, osmotic lysis OD700, 18 h; higher = more signal, called active from +8 up or from −8 down.
Assay [7] can be described thus: modulators of S6 phosphorylation in cells, primary screen, cell-based, A549, cytoblot, luminescence, serum-stimulated (AID 1158).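 Further: serum-stimulated A549 lung adenocarcinoma cells; signal is phosphorylated S6 detected by cytoblot immunostaining with HRP secondary.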 As to conditions: A549 phospho-S6 cytoblot, 5 h, higher = more signal.
In assay [8] the target is NADPH oxidase 2 (Homo sapiens) (UniProt P04839). In words: NOX2-dependent H2O2 signal modulators, primary screen, NOX inhibitor project, cell-based, HEK293-NOX2, PMA-stimulated, Amplex Red fluorescence (AID 1159). Further: test concentration not given here. As to conditions: 45 min, higher = more signal, called active from +8 up or from −8 down.
Chain of NADPH oxidase 2 (Homo sapiens) (P04839 whole entry, looked up): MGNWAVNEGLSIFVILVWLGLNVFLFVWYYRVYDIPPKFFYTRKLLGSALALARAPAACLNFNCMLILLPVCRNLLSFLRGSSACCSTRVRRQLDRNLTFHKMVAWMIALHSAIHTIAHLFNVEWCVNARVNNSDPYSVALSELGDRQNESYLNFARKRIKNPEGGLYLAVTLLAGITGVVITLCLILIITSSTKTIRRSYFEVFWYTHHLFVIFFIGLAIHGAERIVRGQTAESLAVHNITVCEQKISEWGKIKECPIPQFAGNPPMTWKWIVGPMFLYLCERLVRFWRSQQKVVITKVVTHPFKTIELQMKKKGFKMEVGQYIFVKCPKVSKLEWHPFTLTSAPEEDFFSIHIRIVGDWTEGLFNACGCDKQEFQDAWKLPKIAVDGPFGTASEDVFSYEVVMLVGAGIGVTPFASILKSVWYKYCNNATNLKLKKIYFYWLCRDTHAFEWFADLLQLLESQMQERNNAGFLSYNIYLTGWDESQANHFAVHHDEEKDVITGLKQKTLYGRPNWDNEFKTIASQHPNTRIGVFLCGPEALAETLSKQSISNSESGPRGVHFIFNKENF
In assay [9] the target is NADPH oxidase 4 (Homo sapiens) (UniProt Q9NPH5). As to the kind of experiment: NOX4-dependent H2O2 signal modulators, primary screen, NOX inhibitor project, cell-based, HEK293-NOX4, tetracycline-induced, Amplex Red fluorescence (AID 1160). As to conditions: 45 min, higher = more signal, called active from +8 up or from −8 down.
Chain of NADPH oxidase 4 (Homo sapiens) (Q9NPH5 whole entry, looked up): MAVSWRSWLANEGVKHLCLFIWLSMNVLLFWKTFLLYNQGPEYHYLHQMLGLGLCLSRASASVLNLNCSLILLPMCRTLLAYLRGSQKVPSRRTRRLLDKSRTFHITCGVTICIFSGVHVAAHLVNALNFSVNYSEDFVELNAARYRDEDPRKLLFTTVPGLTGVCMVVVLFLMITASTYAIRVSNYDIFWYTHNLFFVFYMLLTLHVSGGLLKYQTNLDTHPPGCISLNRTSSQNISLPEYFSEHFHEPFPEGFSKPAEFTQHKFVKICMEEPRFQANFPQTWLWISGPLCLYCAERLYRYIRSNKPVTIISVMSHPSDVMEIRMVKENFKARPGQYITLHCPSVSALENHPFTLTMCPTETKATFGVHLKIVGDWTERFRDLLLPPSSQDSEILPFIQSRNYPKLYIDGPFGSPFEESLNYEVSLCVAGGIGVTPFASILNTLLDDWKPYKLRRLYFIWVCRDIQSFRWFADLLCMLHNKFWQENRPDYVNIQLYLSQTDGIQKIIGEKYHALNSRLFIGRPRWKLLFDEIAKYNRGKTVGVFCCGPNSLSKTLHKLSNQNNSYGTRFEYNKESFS
Assay [10] has as its target NADPH oxidase 5 (Homo sapiens) (UniProt Q96PH1). In words: NOX5-dependent H2O2 signal modulators, primary screen, NOX inhibitor project, cell-based, HEK293-NOX5, Amplex Red fluorescence (AID 1161). As to conditions: HEK293-NOX5, ionomycin, 45 min, higher = more signal.

The source made the active and inactive calls.

Chain of NADPH oxidase 5 (Homo sapiens) (Q96PH1 whole entry, looked up): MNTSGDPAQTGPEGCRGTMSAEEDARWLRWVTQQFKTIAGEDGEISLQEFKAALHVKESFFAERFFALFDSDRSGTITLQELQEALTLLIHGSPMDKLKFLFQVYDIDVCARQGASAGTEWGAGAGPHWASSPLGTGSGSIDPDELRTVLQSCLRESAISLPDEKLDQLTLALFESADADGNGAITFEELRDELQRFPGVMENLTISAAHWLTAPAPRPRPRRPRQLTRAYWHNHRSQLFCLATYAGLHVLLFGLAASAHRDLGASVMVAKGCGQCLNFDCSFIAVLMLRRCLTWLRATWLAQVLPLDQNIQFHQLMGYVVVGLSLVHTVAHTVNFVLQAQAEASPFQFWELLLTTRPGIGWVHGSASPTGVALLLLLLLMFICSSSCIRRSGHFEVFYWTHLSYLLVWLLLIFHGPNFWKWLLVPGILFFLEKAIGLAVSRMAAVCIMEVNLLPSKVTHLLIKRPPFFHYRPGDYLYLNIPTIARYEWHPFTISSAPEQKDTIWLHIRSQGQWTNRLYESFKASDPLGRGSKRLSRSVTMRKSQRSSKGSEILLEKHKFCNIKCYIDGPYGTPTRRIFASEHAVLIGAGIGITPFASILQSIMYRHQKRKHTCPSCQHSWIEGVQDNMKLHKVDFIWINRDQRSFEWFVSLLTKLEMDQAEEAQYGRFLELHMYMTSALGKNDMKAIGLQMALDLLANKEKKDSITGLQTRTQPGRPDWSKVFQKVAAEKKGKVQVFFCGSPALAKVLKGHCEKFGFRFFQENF

Consider `Cc1ccc(S[C@]2(C(=O)NC(C)C)CC(=O)N(Cc3ccccc3C(F)(F)F)[C@@H]2c2ccc(CO)cc2I)cc1`, for which the z-score in assay [1] was 0.346 (inactive); in assay [3] it was 11.2 (active); in [4] it was 0.141 (inactive); in assay [5], 1.03 (inactive); in assay [6] it was -0.945 (inactive); in assay [7] it was 2.05. The z-score in assay [8] is 0.95 (inactive); in assay [9], -3.44 (inactive); in assay [10], -1.78. In assay [2], the composite z-score was found to be 0.135.

For the compound `C=C[C@@H](C)[C@H](OC(=O)Nc1ccc(SC)cc1)c1ccc(OCCO)cc1`, the z-score in assay [1] is -0.605 (inactive); in assay [3], 27.9 (active); in assay [4] it was 12 (active); in [5] it was 3.4 (inactive); in assay [6], 1.75 (inactive); in assay [7], 2.17. For the same compound, the results for the z-score in assay [8], in [9] and in [10] were -0.329 (inactive), -0.14 (inactive) and -0.18, respectively. The same compound returned a composite z-score in [2] of -0.33.

On to `O=C1NC(=O)C2C1C=CC(C(O)c1c(F)cccc1Cl)N2Nc1ccccn1` (stereo not given), for which the z-score in [1] is -0.805 (inactive); in assay [3], -0.0298 (inactive); in assay [4], 0.653 (inactive); in assay [5], -0.254 (inactive); in assay [6], 0.828 (inactive); in assay [7], -1.1. In addition, the z-score in [8] is -1.84 (inactive); in assay [9], -3 (inactive); in assay [10] it was -2.23. Besides, the composite z-score in assay [2] turned out to be 0.245.

`C[C@@H](OCc1ccccc1)C1NC(=O)[C@@]23C(=O)N[C@@H](Cc4ccccc4)C2[C@H](C)[C@@]2(C)O[C@H]2C3/C=C/C/C=C\CNC(=O)CNC1=O` (stereo not given in full): the z-score was -0.824 (inactive) in [1]; 1.53 (inactive) in assay [3]; 0.095 (inactive) in assay [4]; 0.543 (inactive) in assay [5]; -0.0634 (inactive) in [6]; -0.213 in [7]. Moreover, the z-score was 1.01 (inactive) in [8], 1.32 (inactive) in assay [9] and 1.56 in [10]. For the same compound, the composite z-score in assay [2] is -0.012.

Consider `COC(=O)[C@]1(CCS(=O)(=O)c2ccccc2)N=C(c2ccc(OCCCO)cc2)O[C@@H]1c1ccccc1CN=[N+]=[N-]`, for which the z-score was -2.11 (inactive) in assay [1]; 30.4 (active) in assay [3]; 28 (active) in assay [4]; 1.82 (inactive) in assay [5]; 5.19 (inactive) in assay [6]; -0.505 in assay [7]. Besides, the z-score was -5.83 (inactive) in assay [8], -1.31 (inactive) in [9] and -3.08 in assay [10]. In assay [2], this compound gave a composite z-score of 0.15.

Take `O=c1cccc(-c2ccc(C(F)(F)F)cc2)o1`: the z-score in assay [1] was -1.06 (inactive); in assay [3] it was 20.1 (active); in assay [4], 3.36 (inactive); in assay [5], -1.13 (inactive); in assay [6], 1.1 (inactive); in assay [7] it was -0.564. Also, the z-score was 0.584 (inactive) in assay [8], -2.27 (inactive) in assay [9] and -0.246 in assay [10]. Moreover, the composite z-score in assay [2] was -0.103.

For the compound `CO[C@H]1O[C@H](CO)[C@@H](OC(=O)Nc2ccc(Oc3ccccc3)cc2)[C@H](OC(=O)Nc2ccccc2-c2ccccc2)[C@@H]1OC(=O)Nc1ccccc1-c1ccccc1`, the z-score in [1] was 0.963 (inactive); in assay [3], 0.484 (inactive); in [4], 1.04 (inactive); in assay [5], 0.228 (inactive); in [6] it was 0.766 (inactive); in assay [7], 0.322. In addition, the results for the z-score in assay [8], in [9] and in assay [10] were 2.06 (inactive), 0.707 (inactive) and 0.356, respectively. In assay [2], this compound returned a composite z-score of 0.361.

On to `CC[C@H]1C2=C3C(CC[C@H]4C(OCc5ccc(F)cc5C(F)(F)F)OC[C@](C)([C@@H]34)N(C(=O)OC(C)(C)C)C2)C2COC(=O)OCC21` (stereo not given in full), for which the z-score in [1] was -2.17 (inactive); in assay [3], 1.28 (inactive); in [4] it was 0.584 (inactive); in assay [5], 1.63 (inactive); in assay [6], 0.91 (inactive); in assay [7], -0.445. In addition, the results for the z-score in [8], in assay [9] and in [10] were -0.582 (inactive), -1.74 (inactive) and -1.5, respectively. Further, in assay [2], the composite z-score turned out to be 0.513.

Turning to `COCCOC(=O)N1C(=O)[C@@]2(c3cc(C#Cc4ccc(OC)cc4)ccc31)[C@H](C(=O)N1CCCCCCC1)[C@H]1C(=O)O[C@H](c3ccccc3)[C@H](c3ccccc3)N1[C@@H]2c1ccc(O)cc1`, the z-score was 0.785 (inactive) in assay [1]; 1.04 (inactive) in [3]; -0.134 (inactive) in assay [4]; -0.318 (inactive) in [5]; -0.518 (inactive) in assay [6]; 1.27 in [7]. Besides, the z-score in [8] is -0.76 (inactive); in assay [9], -0.951 (inactive); in assay [10] it was -1.4. This compound returned a composite z-score in [2] of 1.58.

For `Cc1c(NC(=O)/C(C#N)=C/C=C/c2ccccc2[N+](=O)[O-])c(=O)n(-c2ccccc2)n1C`, the z-score in [1] was 0.56 (inactive); in assay [3], 2.91 (inactive); in assay [4], 0.548 (inactive); in assay [5], 0.681 (inactive); in assay [6] it was 0.0839 (inactive); in assay [7] it was -0.243. Also, the z-score in assay [8] was -0.235 (inactive); in [9] it was 0.0287 (inactive); in assay [10], 0.657. Further, the composite z-score in assay [2] is -0.184.

Turning to `Cc1ccc(F)cc1S(=O)(=O)N[C@@H]1CCN(Cc2ccc(Oc3ccccc3)cc2)C1`, the z-score in assay [1] was -12.2 (active); in [3] it was 7.61 (inactive); in assay [4] it was 1.9 (inactive); in assay [5], 0.701 (inactive); in assay [6], 1.19 (inactive); in assay [7] it was -0.766. The z-score was -0.615 (inactive) in [8], -1.08 (inactive) in [9] and -1.67 in [10]. Besides, in assay [2], the composite z-score was found to be 0.266.

As for `O=C1NC(=O)C2C1C=CC(C(O)c1ccc3c(c1)OCO3)N2Nc1ccccn1` (stereo not given), the z-score was -0.0438 (inactive) in [1]; -0.113 (inactive) in assay [3]; -0.665 (inactive) in [4]; -0.752 (inactive) in [5]; -0.839 (inactive) in assay [6]; 0.883 in [7]. Moreover, the z-score is -1.27 (inactive) in [8], -3 (inactive) in assay [9] and -1.73 in [10]. The compound also showed a composite z-score in assay [2] of -0.112.

Take `CC(C)NC(=O)[C@@]1(C)c2ccccc2C(=O)N(C(C)C)[C@H]1c1ccc(CO)cc1`: the z-score in assay [1] was -0.508 (inactive); in assay [3], 1.21 (inactive); in assay [4], 0.547 (inactive); in assay [5], 0.702 (inactive); in assay [6], 0.255 (inactive); in [7], 0.0605. Further, the z-score in [8] is -0.0231 (inactive); in assay [9] it was 0.375 (inactive); in assay [10], 0.222. The compound further displayed a composite z-score in assay [2] of -0.0699.
